Bioassay records from PubChem.
Mtb hypoxia inh = PubChem AID 1159583; 300,000 compounds, 0.1% hits; fluorescence inhibition, % (test concentration not listed); M. tuberculosis hypoxia-regulated fluorescent reporter, fluorescence; in the data active = fluorescence inhibition mostly above about 23%, no sharp cut-off; inactive = mostly below about 17%
VHR inh abs = VHR1 phosphatase inhibitors, primary screen, biochemical, absorbance, uHTS | recombinant VHR phosphatase, pNPP absorbance | 290,000 compounds, 0.52% hits | inhibition, % at 13.3 µM; in the data active = inhibition above about 50%
Target sequence (P51452 whole entry, looked up): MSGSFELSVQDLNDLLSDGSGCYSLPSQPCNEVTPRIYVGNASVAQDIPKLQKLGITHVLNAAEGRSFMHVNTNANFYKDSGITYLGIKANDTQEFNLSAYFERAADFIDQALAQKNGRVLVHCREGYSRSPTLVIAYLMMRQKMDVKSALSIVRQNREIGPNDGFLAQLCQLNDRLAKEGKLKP
Mtb FBA inh = Mtb FBA enzyme inhibitors, primary screen, biochemical, fluorescence, strain H37Rv | inhibition, % at 1 µM | 360,000 compounds, 2.3% hits | AID 588726, 2011 | Fructose-bisphosphate aldolase (Mycobacterium tuberculosis (strain ATCC 25618 / H37Rv)), … | purified M. tuberculosis FBA, fluorescence read-out
Target sequence (P9WQA3 whole entry, looked up): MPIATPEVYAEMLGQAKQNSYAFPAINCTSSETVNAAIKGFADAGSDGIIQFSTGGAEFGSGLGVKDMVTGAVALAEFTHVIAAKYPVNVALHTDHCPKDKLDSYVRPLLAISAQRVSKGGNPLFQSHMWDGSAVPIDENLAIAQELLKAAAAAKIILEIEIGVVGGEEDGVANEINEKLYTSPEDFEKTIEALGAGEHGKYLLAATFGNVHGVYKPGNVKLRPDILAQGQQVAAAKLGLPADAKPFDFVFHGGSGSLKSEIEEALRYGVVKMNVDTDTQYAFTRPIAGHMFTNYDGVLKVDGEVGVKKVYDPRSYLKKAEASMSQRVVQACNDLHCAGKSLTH
Mtb bLac sens = beta-lactam sensitization of Mtb H37Rv, H37Rv; M. tuberculosis H37Rv growth with meropenem, percent inhibition; 330,000 compounds, 0.27% hits; AID 434955, 2010; inhibition, % at 25 µM; call rule not given here;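 note: growth measured after seven days incubation then overnight dye step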
GDH-TPI counter-1 = GDH-TPI coupling enzyme inhibitors, primary screen, artefact control for M. tuberculosis FBA inhibitor project, biochemical, absorbance, full deck. GDH-TPI coupled enzyme counterscreen, NADH absorbance. inhibition, % at 4.8 µM. 360,000 compounds, 1.2% hits. AID 588335, 2011; in the data active = inhibition above about 30%
Mtb FBA inh conf = M. tuberculosis aldolase blockers, biochemical, fluorescence, strain H37Rv, confirmation | shares compounds with Mtb FBA inh | purified M. tuberculosis FBA, fluorescence read-out | inhibition, % at 1 µM | 5,600 compounds, 78% hits
GDH-TPI counter-2 = GDH-TPI coupling enzyme inhibitors, artefact control for M. tuberculosis FBA inhibitor project, biochemical, fluorescence, high throughput. shares compounds with Mtb FBA inh. 5,600 compounds, 81% hits. AID 652141, 2013. inhibition, % at 1 µM. GDH-TPI coupled enzyme counterscreen; in the data active = inhibition above about 10%
Each line names hits and unclear results; the compound was inactive in the other large screens (follow-up assays come after a bar, where shown). A selection: hits, their analogues and other compounds. The true share with any hit is near 3.6%. Cut-off read from the data, not from the text of the source, unless noted: active = inhibition above about 27%; inactive = the rest.

CC1CN(C(C)CO)C(=O)c2cc(NC(=O)Nc3ccccc3)ccc2OC1CN(C)S(=O)(=O)c1cn(C)cn1 (stereo unspecified)	none (no result: VHR inh abs, Mtb FBA inh, Mtb bLac sens, GDH-TPI counter-1)
O=C(O)c1ccccc1O	Mtb FBA inh 46 | Mtb FBA inh conf inactive | GDH-TPI counter-2 inactive
COc1ccc(-c2nnc(-c3cc(OC)c(OC)c(OC)c3)o2)cc1OC	Mtb FBA inh 89 | Mtb FBA inh conf 40 | GDH-TPI counter-2 28
COc1ccc2[nH]c(C(=O)NCCCn3ccnc3)cc2c1	Mtb FBA inh 86.0 | Mtb FBA inh conf 125.1 | GDH-TPI counter-2 90.1
CCOC(=O)N1CCN(C(=O)c2cc3c(=O)n4ccccc4nc3s2)CC1	Mtb FBA inh 49.0 | Mtb FBA inh conf 66.5 | GDH-TPI counter-2 58.0
CC(C)CCNC(=O)c1cn(CC(C)C)c(=O)c2c1c1ccccc1n2C	none
Cc1ccc2cc3c(nc2c1)N(c1ccccc1)CC3	Mtb FBA inh 47 | Mtb FBA inh conf inactive | GDH-TPI counter-2 inactive
COC(=O)C1=C(c2ccc(C(C)=O)cc2)CC2CCC1N2C(=O)NCc1ccco1 (stereo unspecified)	none (no result: VHR inh abs, Mtb FBA inh, Mtb bLac sens, GDH-TPI counter-1)
CCNC(=O)/C(C#N)=C/c1c(N2CCN(c3ccccc3)CC2)nc2ccccn2c1=O	Mtb FBA inh 50 | Mtb FBA inh conf inactive | GDH-TPI counter-2 17
CCCCCC(=O)Nc1cc(N(C)C)nc2ccccc12	none
Cc1cc(OCC(=O)N2CCc3ccccc3C2)c2c(-c3ccccc3)cc(=O)oc2c1	none (no result: Mtb hypoxia inh)
Cc1ccccc1NC(=O)CCc1c(C)nn(-c2ccc(N3CCOCC3)nn2)c1C	none
O=C(COc1ccc(S(=O)(=O)NC2CCCCC2)cc1)NCc1ccccn1	none
Cc1ccccc1-c1coc2cc(O)ccc2c1=O	Mtb FBA inh 48 (no result: Mtb hypoxia inh) | Mtb FBA inh conf 97 | GDH-TPI counter-2 81
C#Cc1ccc(C2C=C(C(=O)NCc3nc4ccccc4[nH]3)OC(OCC)C2CCCO)cc1 (stereo unspecified)	none (no result: VHR inh abs, Mtb FBA inh, Mtb bLac sens, GDH-TPI counter-1)
O=C(O)C1CC=C(Cl)CC1C(=O)NC1CCCCC1 (stereo unspecified)	Mtb FBA inh 27.8 | Mtb FBA inh conf 159.6 | GDH-TPI counter-2 107.6
CC(C)c1ccc(NC(=S)Nc2cccc3ccccc23)cc1	Mtb FBA inh 30 | Mtb FBA inh conf 68 | GDH-TPI counter-2 55
Cc1ccc2nc(NC(=O)CN3CCN(c4ccccn4)CC3)sc2c1	none
O=C(COc1ccc2ccc(=O)oc2c1)N1CCN(c2ccccc2)CC1	Mtb FBA inh 27 | Mtb FBA inh conf 78 | GDH-TPI counter-2 53
CCC(=O)Nc1c(-c2ccc3ccccc3c2)nc2ccccn12	Mtb FBA inh 50 | Mtb FBA inh conf 62 | GDH-TPI counter-2 75
COC(=O)C1=C(C)NC(=O)C1=Cc1cc(C)n(-c2cc(C)cc(C)c2)c1C	none (no result: VHR inh abs, Mtb FBA inh, Mtb bLac sens, GDH-TPI counter-1)
NS(=O)(=O)c1ccc(C(=O)Nc2ccc(-c3nc4cccnc4s3)cc2)cc1	none
CN(C)c1ccc(C=NNC(=O)CC#N)cc1	none (no result: VHR inh abs, Mtb FBA inh, Mtb bLac sens, GDH-TPI counter-1)
COc1cc(C=NNC(=O)CNC(=O)/C=C/c2ccco2)cc(OC)c1OC	none (no result: VHR inh abs, Mtb FBA inh, Mtb bLac sens, GDH-TPI counter-1)
Cc1coc2c1c(C)cc1oc(=O)c(CC(=O)NCCC(=O)O)c(C)c12	Mtb FBA inh 91 | Mtb FBA inh conf 62 | GDH-TPI counter-2 57
O=C1C=CC(=O)N1c1ccc(-c2nc3ccccc3o2)cc1	Mtb FBA inh 65 (no result: Mtb hypoxia inh, VHR inh abs, Mtb bLac sens) | Mtb FBA inh conf inactive | GDH-TPI counter-2 inactive
COc1cc(C=NNC(=O)C(NC(=O)c2ccccc2)c2n[nH]c(=O)c3ccccc23)ccc1OCC(N)=O (stereo unspecified)	none (no result: VHR inh abs, Mtb FBA inh, Mtb bLac sens, GDH-TPI counter-1)
CC(=O)Nn1cnc2c(c1=O)C1(CCCCC1)Cc1ccccc1-2	none (no result: Mtb hypoxia inh)
Cn1c(=NNC(=O)C2CCCCC2)sc2ccccc21	none (no result: VHR inh abs, Mtb FBA inh, Mtb bLac sens, GDH-TPI counter-1)
COc1ccc2c(c1)CCc1cc(C(=O)N3CCN(c4ccc(N5CCOCC5)nn4)CC3)sc1-2	Mtb FBA inh 40.5, GDH-TPI counter-1 34.1 | Mtb FBA inh conf active | GDH-TPI counter-2 195.2
CC(C)NC(=O)C1C[C@@]1(C)C(NC(=O)OCc1ccccc1)c1ccccc1 (stereo partly specified)	none (no result: VHR inh abs, Mtb FBA inh, Mtb bLac sens, GDH-TPI counter-1)
COc1ccc2[nH]c(=O)c(C(=O)O)cc2c1	Mtb FBA inh 52.6 | Mtb FBA inh conf 65.5 | GDH-TPI counter-2 61.0
O=C(COC(=O)c1ccccc1)NCC1CCCO1 (stereo unspecified)	none
COc1ccc(-c2cc(C(=O)N3CCC4(CC3)OCCO4)c3ccccc3n2)cc1	Mtb FBA inh 110.0 | Mtb FBA inh conf inactive | GDH-TPI counter-2 inactive
COC(=O)C1=CC(C(=O)OC)C2C3=C(C(=O)[C@@]2(C)NC(=O)c2ccccc2)C(C)n2c(=O)n(C)c(=O)n2C3C1 (stereo partly specified)	none (no result: VHR inh abs, Mtb FBA inh, Mtb bLac sens, GDH-TPI counter-1)
CCOC(=O)N1CCN(C(=O)c2cn(C)c(=O)c3c2c2ccccc2n3C)CC1	Mtb FBA inh 41 | Mtb FBA inh conf 128 | GDH-TPI counter-2 108
CCCSc1ccccc1C(=O)N1CCN(C(=O)c2ccco2)CC1	Mtb FBA inh 55 | Mtb FBA inh conf active | GDH-TPI counter-2 active
COc1ccc(N(C(C)C(=O)NN=Cc2cccnc2)S(C)(=O)=O)cc1 (stereo unspecified)	none (no result: VHR inh abs, Mtb FBA inh, Mtb bLac sens, GDH-TPI counter-1)
O=C(COc1ccc2c(c1)C(=O)CC1(CCCCC1)O2)NCc1ccccn1	Mtb FBA inh 38 | Mtb FBA inh conf 82 | GDH-TPI counter-2 58
O=C(Nc1ccc2c(c1)OCO2)C1Cc2c(-c3cccnc3)ccnc2O1 (stereo unspecified)	none (no result: Mtb hypoxia inh, VHR inh abs, Mtb bLac sens)
COc1ccccc1C=NNC(=O)CNC(=O)c1ccccc1	none (no result: VHR inh abs, Mtb FBA inh, Mtb bLac sens, GDH-TPI counter-1)
CN(C)CCNC(=O)c1cccc(-c2cccc3nncn23)c1	Mtb FBA inh 71 (no result: Mtb hypoxia inh, VHR inh abs, Mtb bLac sens) | Mtb FBA inh conf 134 | GDH-TPI counter-2 88
CCOC(=O)Nc1nnc(-c2cccc(OC)c2)s1	Mtb FBA inh 98 | Mtb FBA inh conf active | GDH-TPI counter-2 178
CCOC(=O)COc1nc(-c2ccccc2)cc(-c2ccco2)c1C#N	Mtb FBA inh 58 | Mtb FBA inh conf 138 | GDH-TPI counter-2 127
CSc1ccc(/C=C/C(=O)OCC(=O)NC2CCCCCC2)cc1	Mtb FBA inh 29.7 (no result: Mtb hypoxia inh, VHR inh abs, Mtb bLac sens) | Mtb FBA inh conf active | GDH-TPI counter-2 196.0
CC(C)(C)OC(=O)NCCC(=O)NN=Cc1cccc2cccnc12	none (no result: VHR inh abs, Mtb FBA inh, Mtb bLac sens, GDH-TPI counter-1)
CCCCc1cc(=O)oc2cc(C)cc(OCC(=O)N3CCC(C(=O)O)(c4ccccc4)CC3)c12	Mtb FBA inh 62 (no result: Mtb hypoxia inh) | Mtb FBA inh conf 52 | GDH-TPI counter-2 34
Cc1cccc(C(=O)O)c1O	Mtb FBA inh 38 (no result: Mtb hypoxia inh, VHR inh abs, Mtb bLac sens) | Mtb FBA inh conf 87 | GDH-TPI counter-2 52
O=C(C1CCN(S(=O)(=O)N2CCOCC2)CC1)N1CCN(c2ccc(F)cc2)CC1	none
COC(=O)C1=C(c2ccc(OC)c(OC)c2)CC2CCC1N2C(=O)NC1CC1 (stereo unspecified)	none (no result: VHR inh abs, Mtb FBA inh, Mtb bLac sens, GDH-TPI counter-1)
